Rows were chosen to be rich in hits. Some 4.3% of all compounds tested hit in one or more screens of this group.
FAS-TE inh = FAS thioesterase domain inhibitors, primary screen, biochemical, fluorescence intensity, uHTS; recombinant FAS-TE, OMFH fluorogenic substrate, fluorescence endpoint; actives 0.67% (n = 360,000); inhibition, % at 15 µM; AID 602261, 2012;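 active = compounds whose normalised, plate-corrected inhibition of enzyme fluorescence in the single-dose primary screen is 50% or more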;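 note: 0% = DMSO with enzyme and 100% = substrate without enzyme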
Target sequence (P49327 whole entry, looked up, the tested form may be a part): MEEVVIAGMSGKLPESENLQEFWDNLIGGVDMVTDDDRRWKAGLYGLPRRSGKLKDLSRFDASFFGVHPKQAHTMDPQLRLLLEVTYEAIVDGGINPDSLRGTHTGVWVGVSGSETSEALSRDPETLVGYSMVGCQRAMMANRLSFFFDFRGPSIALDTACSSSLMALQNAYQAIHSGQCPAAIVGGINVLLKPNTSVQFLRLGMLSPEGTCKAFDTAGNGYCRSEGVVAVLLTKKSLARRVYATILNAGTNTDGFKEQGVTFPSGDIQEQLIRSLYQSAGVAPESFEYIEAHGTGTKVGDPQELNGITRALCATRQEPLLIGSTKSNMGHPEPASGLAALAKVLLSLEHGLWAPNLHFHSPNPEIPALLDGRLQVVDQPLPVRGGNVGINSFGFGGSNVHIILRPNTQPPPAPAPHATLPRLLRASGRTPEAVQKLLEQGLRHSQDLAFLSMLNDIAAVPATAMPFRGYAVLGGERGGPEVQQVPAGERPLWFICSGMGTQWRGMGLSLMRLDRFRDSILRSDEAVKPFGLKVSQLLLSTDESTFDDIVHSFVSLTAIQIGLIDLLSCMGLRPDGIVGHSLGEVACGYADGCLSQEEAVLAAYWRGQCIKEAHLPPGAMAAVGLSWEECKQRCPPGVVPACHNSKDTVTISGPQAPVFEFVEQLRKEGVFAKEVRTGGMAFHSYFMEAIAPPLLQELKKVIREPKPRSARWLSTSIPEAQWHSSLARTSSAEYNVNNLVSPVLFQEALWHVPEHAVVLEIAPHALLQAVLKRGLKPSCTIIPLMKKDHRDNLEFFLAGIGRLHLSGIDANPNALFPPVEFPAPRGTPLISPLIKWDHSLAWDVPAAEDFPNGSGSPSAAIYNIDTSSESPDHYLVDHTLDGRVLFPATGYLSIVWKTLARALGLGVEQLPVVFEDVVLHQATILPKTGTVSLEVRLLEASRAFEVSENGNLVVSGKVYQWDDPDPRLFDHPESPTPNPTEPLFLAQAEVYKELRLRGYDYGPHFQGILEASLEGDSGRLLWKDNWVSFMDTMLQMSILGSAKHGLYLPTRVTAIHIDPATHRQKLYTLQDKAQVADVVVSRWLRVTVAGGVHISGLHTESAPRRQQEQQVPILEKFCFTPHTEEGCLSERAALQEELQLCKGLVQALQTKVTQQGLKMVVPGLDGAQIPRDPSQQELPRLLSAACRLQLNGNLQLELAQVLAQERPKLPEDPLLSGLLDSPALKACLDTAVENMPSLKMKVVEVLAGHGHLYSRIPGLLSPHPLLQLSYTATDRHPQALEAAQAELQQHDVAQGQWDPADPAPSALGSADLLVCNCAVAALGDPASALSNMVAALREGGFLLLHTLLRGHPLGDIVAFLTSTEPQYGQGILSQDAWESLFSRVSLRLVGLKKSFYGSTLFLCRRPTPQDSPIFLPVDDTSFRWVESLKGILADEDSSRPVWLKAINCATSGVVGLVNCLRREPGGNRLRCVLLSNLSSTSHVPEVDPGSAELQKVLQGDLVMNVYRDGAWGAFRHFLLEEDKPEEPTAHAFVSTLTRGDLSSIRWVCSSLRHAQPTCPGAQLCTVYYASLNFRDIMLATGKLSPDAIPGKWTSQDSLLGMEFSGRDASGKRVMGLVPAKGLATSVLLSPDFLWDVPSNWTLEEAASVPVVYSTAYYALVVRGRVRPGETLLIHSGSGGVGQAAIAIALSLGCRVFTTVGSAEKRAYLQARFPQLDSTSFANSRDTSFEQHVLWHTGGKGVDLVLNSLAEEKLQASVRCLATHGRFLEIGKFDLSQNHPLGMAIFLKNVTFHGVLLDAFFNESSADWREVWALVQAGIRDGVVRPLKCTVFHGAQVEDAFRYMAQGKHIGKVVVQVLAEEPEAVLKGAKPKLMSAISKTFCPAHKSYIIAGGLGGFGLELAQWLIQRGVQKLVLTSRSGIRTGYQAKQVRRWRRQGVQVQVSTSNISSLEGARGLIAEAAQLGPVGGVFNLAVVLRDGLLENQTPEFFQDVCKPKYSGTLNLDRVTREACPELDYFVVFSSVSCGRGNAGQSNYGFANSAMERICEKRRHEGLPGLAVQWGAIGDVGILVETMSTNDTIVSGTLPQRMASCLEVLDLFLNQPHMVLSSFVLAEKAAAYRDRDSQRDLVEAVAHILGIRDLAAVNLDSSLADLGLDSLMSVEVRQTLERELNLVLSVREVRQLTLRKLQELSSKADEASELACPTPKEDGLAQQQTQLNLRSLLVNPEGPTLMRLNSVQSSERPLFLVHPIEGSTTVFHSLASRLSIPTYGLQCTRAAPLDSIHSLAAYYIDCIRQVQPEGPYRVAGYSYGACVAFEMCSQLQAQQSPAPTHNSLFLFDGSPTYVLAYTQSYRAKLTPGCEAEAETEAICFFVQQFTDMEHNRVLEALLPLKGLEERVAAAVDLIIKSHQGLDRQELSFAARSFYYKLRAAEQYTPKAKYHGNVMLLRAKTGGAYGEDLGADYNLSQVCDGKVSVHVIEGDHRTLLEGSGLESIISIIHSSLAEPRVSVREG
NadD inh = inhibitors of S. aureus NadD, primary screen, biochemical, colorimetric, uHTS; Nicotinate-nucleotide adenylyltransferase NadD (Staphylococcus aureus N315); purified NadD enzyme, colorimetric absorbance read-out; inhibition, % at 20 µM; actives 0.78% (n = 360,000); in the data active = inhibition above about 26%
rCAG RNA binder = binders of r(CAG) RNA repeats, primary screen, biochemical, fluorescence. r(CAG) RNA repeat, TO-PRO-1 dye displacement fluorescence. inhibition, % at 3 µM. actives 1.3% (n = 370,000). AID 651821, 2012;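 active = inhibition above the plate cutoff, the mean of all test compounds on that plate plus 3 SD, cut at about 35% in these data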;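 note: 0% = DMSO alone and 100% = 100 µM mitoxantrone as full dye displacement; higher means more dye released from RNA so lower well fluorescence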
NR3A LBD binder = binders of NR3A ligand-binding domain, primary screen, biophysical, differential scanning fluorimetry, uHTS | NR3A LBD differential scanning fluorimetry, Tm shift; 0% = protein alone, 100% = glycine-bound protein | Tm shift relative to glycine control, % at 25 µM | actives 2.5% (n = 340,000);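 active = melting temperature shift of at least 10% of the positive control shift, at one fixed dose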
FAS-TE conf = FAS thioesterase domain inhibitors, confirmation, biochemical, fluorescence intensity, single concentration. shares compounds with FAS-TE inh. recombinant FAS-TE, OMFH fluorogenic substrate. inhibition, % at 15 µM. actives 45% (n = 2,300);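 active = compounds inhibiting the enzyme by at least 50% at 15 µM in any one of the replicates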;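 note: 0% = enzyme with DMSO only and 100% = wells lacking enzyme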
* = called active by the depositor; . = no result given.

SMILES	FAS-TE inh	NadD inh	rCAG RNA binder	NR3A LBD binder	FAS-TE conf
COc1ccc(C(=O)N/C(=C/c2cccc3ccccc23)C(=O)NCCc2c[nH]c3ccccc23)cc1OC	61*	15	16	-19	7
Cc1c(-c2ccccc2)oc2c(C(=O)N3CCN(c4ccc([N+](=O)[O-])cc4)CC3)cccc2c1=O	60*	12	4	-25	10
COc1ccc(Cn2ccc3ccc(-c4ccc5ccn(Cc6ccc(OC)cc6)c5c4)cc32)cc1	.	.	15	.	.
O=C(Cn1cc([N+](=O)[O-])ccc1=O)NCC1COc2ccccc2O1 (stereo unspecified)	52*	0	4	2	55*
Cc1ccc(C(=O)CN(CCC(=O)O)S(=O)(=O)c2ccc([N+](=O)[O-])cc2)cc1	62*	1	11	-1	79*
Cc1ccc(SCc2ccc(C(=O)Nc3cccc([N+](=O)[O-])c3C)cc2)cc1	51*	5	-2	-7	31
COc1ccc(NC(=O)CSc2nnc(-c3ccco3)c(-c3ccco3)n2)cc1OC	-2	-1	13	-4	.
CC1CCc2c(C(=O)Oc3cccc(-n4cnnn4)c3)csc2C1 (stereo unspecified)	85*	-7	5	-9	56*
CC1CCC2(CC1)CCN(CCCOC(=O)Nc1ccc3c(c1)OCO3)C2=O (stereo unspecified)	.	.	-2	.	.
Cc1ccc2sc(NNC(=O)c3cc(-c4cccs4)nc4ccccc34)nc2c1C	.	.	19	.	.
CC(C)(C)OC(=O)NCCCC[C@H](NC(=O)c1nc[nH]c1C(=O)N[C@@H](CCCCNC(=O)OC(C)(C)C)C(=O)OC(C)(C)C)C(=O)OC(C)(C)C	13	12	8	-2	.
COC(=O)[C@@]1(Cc2ccc(F)cc2)[C@H]2c3cc(C(=O)N(C)C)n(CCc4ccc(OC)c(Br)c4)c3C[C@H]2CN1C(=O)c1ccccc1	81*	-3	18	1	1
COc1cc2nc3n(c(=O)c2cc1OC)-c1cc2ccccc2cc1C(=O)NC3Cc1ccccc1 (stereo unspecified)	53*	1	10	.	20
CS(=O)(=O)c1cccc(C(=O)Nc2cccc(-c3nc4ccccc4[nH]3)c2)c1	-3	-5	9	9	.
O=C(Nc1cccc([N+](=O)[O-])c1)NC1CCCCCCC1	53*	-2	3	-2	63*
CN(C)CCNc1nc2sc3c(c2c(=O)n1CCc1ccccc1)CCCCC3	60*	-10	3	0	56*
CCNC(=S)Nc1ccc(Oc2ccccc2)cc1	-6	1	0	-3	.
COC(=O)C1=C(C)N(C)C(=NCc2ccc3c(c2)OCO3)NC1c1ccccc1 (stereo unspecified)	.	.	9	.	.
CCOC(=O)c1sc(NC(=O)c2ccc(S(=O)(=O)N3CCCCC3)cc2)nc1-c1ccccc1	65*	21	-1	13*	12
COC(=O)C1=C(C(=O)OC)[C@]2([C@H]3CCCCN[C@@H](Cc4ccccc4)C(=O)N3Cc3ccccc3)C=C[C@H]1O2	75*	10	6	1	11
CCOc1ccc(NC(=O)CN(c2ccc([N+](=O)[O-])cc2)S(=O)(=O)c2ccccc2)cc1	55*	-6	3	4	37*
O=C(CNC(=O)OCc1ccccc1)Oc1ccc2ccc(=O)oc2c1	-2	-6	-3	2	.
O=C(Nc1ccc(Cc2ccncc2)cc1)c1cc([N+](=O)[O-])ccc1N1CCOCC1	82*	-2	-4	-2	88*
CCOc1ccc(N(CC(=O)NCCSc2ccccn2)S(=O)(=O)c2ccc(Cl)cc2)cc1	24	-2	-1	-5	.
NC(=S)N/N=C/c1ccc(-c2ccc(SC(F)F)cc2)o1	55*	28	17	-6	39*
SMILES	FAS-TE inh	NadD inh	rCAG RNA binder	NR3A LBD binder	FAS-TE conf
Cc1ccc(C(=O)NCCNc2ncc(C(F)(F)F)cc2Cl)cc1[N+](=O)[O-]	55*	-5	-5	-2	60*
COCCOc1ccc(C(F)(F)F)cc1NC(=O)Cc1ccc(S(=O)(=O)N2CCOCC2)s1	65*	-6	6	-3	69*
O=[N+]([O-])c1cc(-c2csc(NCCc3nc4cc(Cl)c(Cl)cc4n3CCCO)n2)ccc1Cl	75*	10	22	-6	72*
CN(C)S(=O)(=O)c1ccc2c(c1)C(=O)c1cc(S(=O)(=O)N(C)C)ccc1CC2	79*	-12	2	1	94*
COC(=O)c1cc(C(=O)OCC(=O)NC2CCCCCCC2)cc([N+](=O)[O-])c1	70*	-6	3	1	37*
CCOC(=O)C1CSCCS(=O)(=O)N1Cc1ccccc1C (stereo unspecified)	.	.	-1	.	.
COc1ccc(/C=C(\NC(=O)c2ccc([N+](=O)[O-])cc2)C(=O)NCCCn2ccnc2)cc1	74*	-1	3	0	81*
CC(C)C[C@@H]1COc2cc(F)ccc2S(=O)(=O)N1	.	.	2	.	.
CC1S/C(=N\N=C\c2cccc([N+](=O)[O-])c2)N(C(C)(C)C)C1=O (stereo unspecified)	54*	-6	-3	0	0
Cc1ccccc1NC(=O)/C(C#N)=C\c1ccsc1	-6	-3	3	-2	.
O=C(/C=C/Nc1ccc(F)c(Cl)c1)c1ccco1	12	-5	1	-5	.
C[C@@H]1CCCCO[C@@H](CN(C)Cc2ccccc2)[C@@H](C)CN([C@H](C)CO)C(=O)c2cc(NC(=O)Nc3cccc4ccccc34)ccc2O1	52*	22	11	.	14
CCCn1c(=S)[nH]c2cc(C(=O)N3CCN(c4ccc(F)cc4)CC3)ccc2c1=O	55*	3	3	.	26
O=C(O)c1cc(-c2ccc(/C=N/NC(=S)Nc3ccccc3)o2)ccc1Cl	50*	-3	26	-3	55*
CCOC(=O)c1ccc(-c2c(-c3ccc(OC)cc3)oc(=O)c3cc(OC)c(OC)cc23)cc1F	58*	1	1	1	6
COc1cccc(CNC(=O)CN2CCCc3ccccc32)c1OC	.	.	3	.	.
COC(=O)c1ccc(NC(=O)c2cc3sccc3n2C)cc1	15	-7	6	2	.
CCOc1ccc(N(CC(=O)Nc2c(C)n(C)n(-c3ccccc3)c2=O)S(=O)(=O)c2ccc(C(C)(C)C)cc2)cc1	.	.	4	.	.
Cc1cccc(Oc2ccc(S(=O)(=O)N3CCCCC3)cc2NC(=O)C2=COCCO2)c1	65*	-4	1	-1	6
Cc1ccccc1-c1cc2nc(C)c(Cl)c(=O)n2[nH]1	-5	3	2	-1	.
Cc1ccc(C(=O)O)cc1NC(=O)CSc1nnc(-c2ccccc2F)n1C1CCCCC1	-7	6	26	-3	.

Screens as filed in PubChem BioAssay.
